TDP1 cell noCPT: qHTS for Inhibitors of human tyrosyl-DNA phosphodiesterase 1 (TDP1): qHTS in cells in absence of CPT | DT40 Tdp1-/- hTDP1 cells, no CPT, ATP luminescence, 48 h | Potency, µM (highest dose often 46.2 µM), usual class: inhibitors | 15% of 420,000 active | AID 686978, 2013; also: nearly all actives have a fitted effect of over 55% in size
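Chicken DT40 Tdp1-/- cells complemented with human TDP1, screened without camptothecin (DMSO vehicle only), 400 cells/well. Compounds pin-transferred, cells incubated at 37 °C for at least 48 hr. Growth read as ATP-dependent luminescence (CellTiter-Glo, 30 min at RT).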
CtBP-E1A inh: qHTS Assay for Inhibitors of the CtBP/E1A Interaction; AlphaScreen GST-E1A/His-CtBP binding, 1536-well; stronger effect = lower value; 0.49% of 340,000 active; activity change, % (no concentration beside the values); AID 651724, 2012; in the data active = activity change below about -65%; inconclusive = mostly about -30% to -63%
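Protein mix (5X: 125 nM each GST-E1A, His-CtBP) was incubated with pinned compound 2 h at 37 deg C in dark, in 50 mM Tris pH 8.0 buffer with 300 mM NaCl. Glutathione donor and nickel acceptor beads followed; AlphaScreen signal read after 1 h.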
IL1B secr inh: qHTS for Inhibitors of Inflammasome Signaling: IL-1-beta AlphaLISA Primary Screen; THP-1 LPS/ATP IL-1B secretion, AlphaLISA, 16 h; stronger effect = lower value; activity change, % at 57.5 µM; 4.7% of 360,000 active; in the data active = activity change below about -50%; inconclusive = mostly about -30% to -49%
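THP-1 cells pretreated 1 hr with compounds (up to 57.5 uM final), then stimulated with LPS (250 ng/mL final) plus ATP (1.25 mM final); secreted IL-1B measured by AlphaLISA after 16 hr, decreased signal indicating inhibition.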
DT40 TDP1 CPT: qHTS for Inhibitors of human tyrosyl-DNA phosphodiesterase 1 (TDP1): qHTS in cells in presence of CPT. chicken DT40 Tdp1-/-;hTDP1 cells + 20 nM CPT, ATP luminescence, 48 h. Potency, µM (highest dose often 46.2 µM), actives largely listed as inhibitors. 12% of 420,000 active; also: nearly all actives have a fitted effect of over 55% in size
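Chicken DT40 Tdp1-/- cells complemented with human TDP1, 400 cells/well, exposed to compounds plus 20 nM camptothecin for at least 48 h at 37 C; viability read as ATP content by CellTiter-Glo luminescence.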
Six1-Eya2 blk: qHTS Assay for Inhibitors of the Six1/Eya2 Interaction | Homeobox protein SIX1 (Homo sapiens) + Protein phosphatase EYA2 (Homo sapiens), … | AlphaScreen GST-Six1/His-Eya2 binding, biochemical; stronger effect = lower value | activity change, % (test concentration not listed) | 0.56% of 360,000 active; in the data active = activity change below about -65%; inconclusive = mostly about -30% to -63%
Target sequence (O00167 whole entry, looked up): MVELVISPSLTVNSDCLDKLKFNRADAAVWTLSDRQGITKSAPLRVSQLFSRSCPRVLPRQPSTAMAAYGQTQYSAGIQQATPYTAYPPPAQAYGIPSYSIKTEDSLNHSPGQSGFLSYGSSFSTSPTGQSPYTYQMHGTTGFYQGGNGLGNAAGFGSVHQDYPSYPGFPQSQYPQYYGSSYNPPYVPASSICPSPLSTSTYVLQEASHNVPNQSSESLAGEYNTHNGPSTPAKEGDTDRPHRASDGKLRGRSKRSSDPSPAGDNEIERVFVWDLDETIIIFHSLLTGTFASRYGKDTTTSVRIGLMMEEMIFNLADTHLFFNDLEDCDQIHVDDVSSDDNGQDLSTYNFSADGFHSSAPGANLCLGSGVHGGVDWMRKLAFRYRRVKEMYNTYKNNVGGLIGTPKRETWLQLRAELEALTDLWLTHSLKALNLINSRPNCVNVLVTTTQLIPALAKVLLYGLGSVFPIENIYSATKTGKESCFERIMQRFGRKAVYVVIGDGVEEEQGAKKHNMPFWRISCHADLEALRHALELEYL
Target sequence (Q15475 whole entry, looked up): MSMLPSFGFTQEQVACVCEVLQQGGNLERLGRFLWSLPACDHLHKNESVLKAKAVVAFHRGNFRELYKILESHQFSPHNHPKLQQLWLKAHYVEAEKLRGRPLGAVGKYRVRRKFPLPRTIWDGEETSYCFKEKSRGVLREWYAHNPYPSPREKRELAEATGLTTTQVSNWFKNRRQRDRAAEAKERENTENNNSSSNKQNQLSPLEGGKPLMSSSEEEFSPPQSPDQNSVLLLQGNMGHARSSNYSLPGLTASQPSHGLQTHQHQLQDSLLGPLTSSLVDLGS
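GST-Six1 + His-Eya2 (5X stock: 250/500 nM); Tris pH 8.0, 300 mM NaCl, 0.05% BSA, 0.02% Tween 20; GSH donor/Ni acceptor beads; 1 h 37 °C dark; AlphaScreen readout.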
TDP1 block: qHTS Assay for Inhibitors of Tyrosyl-DNA Phosphodiesterase (TDP1); Tyrosyl-DNA phosphodiesterase 1 (Homo sapiens), Q9NUW8; Potency, µM (doses to about 130 µM), most hits filed as inhibitors; 0.28% of 350,000 active; AID 485290, 2010; recombinant TDP1, AlphaScreen DNA substrate cleavage; also: nearly all actives have a fitted effect of over 40% in size
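E. coli-derived human Tdp1, 1 nM final. Cpd preinc 15 min RT; substrate 15 nM final, 5 min RT; AS bead mix 10 ug/ml final, 10 min RT. Signal loss = tyrosine-FITC cleavage. No-enzyme wells = max signal.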
Large screens that a line does not name were inactive. The list is not random: actives were taken first. Their share in the collection is about 18%. Unless noted, calls follow the shape of the dose curve; as a rule, active = well fitted curve in the direction sought with a large enough effect; inconclusive = small, poorly fitted or top-dose-only effect, or another doubt; inactive = no such curve, though single readings can be large; an effect the other way counts as inactive or inconclusive.

Cc1cc(C(=O)CSc2nnnn2C)c(C)n1-c1cccc(F)c1	TDP1 cell noCPT 9.2µM, DT40 TDP1 CPT inconclusive
Cc1cccc(COCC(Cc2ccccc2)N2CCN(C(=O)c3ccc(C(F)(F)F)cc3)CCC2=O)c1 (stereo not given)	TDP1 cell noCPT 21µM, IL1B secr inh -76, DT40 TDP1 CPT 23µM
Cc1ccc(S(=O)(=O)c2cc3c(=O)n4ccccc4nc3n(C3CCCCC3)c2=N)cc1	TDP1 cell noCPT 21µM, DT40 TDP1 CPT inconclusive
Cc1cccc(NC(=S)N(CCN(C)C)Cc2cc3cc(C)cc(C)c3[nH]c2=O)c1	TDP1 cell noCPT inconclusive, DT40 TDP1 CPT inconclusive
CSC1=C(C#N)C(c2sccc2C)CC(=O)N1 (stereo not given)	IL1B secr inh -76, DT40 TDP1 CPT inconclusive
Cc1ccc2nc(-c3ccccc3)cn2c1	TDP1 cell noCPT 18.4µM, DT40 TDP1 CPT inconclusive
Cc1ccc(S(=O)(=O)N(C)c2ccc(C(=O)N3CCCCC3)cc2)cc1	TDP1 cell noCPT inconclusive, DT40 TDP1 CPT 9.2µM
CCN(CC)CCOc1ccc2c(c1)C(=O)c1cc(OCCN(CC)CC)ccc1-2	TDP1 cell noCPT 10µM, DT40 TDP1 CPT 15µM (no result: CtBP-E1A inh, IL1B secr inh, Six1-Eya2 blk)
Cc1ccc(C)c(N2CCN(C(=O)C34CC5CC(C3)CC(n3nnc(C)n3)(C5)C4)CC2)c1	TDP1 cell noCPT 7.3µM, IL1B secr inh inconclusive, DT40 TDP1 CPT 6.5µM
COc1cc(C(=O)N2CCc3ccccc32)cc(OC)c1OC	none (no result: TDP1 block)
O=Cc1ccc(O)c(O)c1	IL1B secr inh -57
CC(C)=CC(=O)Nc1nnc(-c2cccnc2)s1	none
Cc1nc(-c2ccccn2)sc1C(=O)Nc1ccc(Cl)c(Cl)c1	TDP1 cell noCPT 15µM, DT40 TDP1 CPT inconclusive
COc1cc(N/C(N)=N/c2nc(C)cc(C)n2)cc(OC)c1	TDP1 cell noCPT 21µM, DT40 TDP1 CPT 16µM (no result: TDP1 block)
Cn1c(=O)[nH]c(=O)c2c1nc(NN)n2CCOc1ccccc1	TDP1 cell noCPT inconclusive, Six1-Eya2 blk inconclusive (no result: TDP1 block)
C=CCn1c(=N)n(CC(=O)OC)c2ccccc21	none
CCCn1ncc(CN2CCC(C(=O)Nc3cccc(-c4cccc(F)c4)c3)CC2)c1C	TDP1 cell noCPT inconclusive, IL1B secr inh -76, DT40 TDP1 CPT 15µM
COC(=O)c1ccccc1NC(=O)Cn1c(CCC(=O)O)ccc1-c1ccc(C)cc1	TDP1 cell noCPT inconclusive (no result: CtBP-E1A inh, IL1B secr inh, Six1-Eya2 blk)
CCOC(=O)C1(Cc2cccc(OC)c2)CCN(Cc2cnc(N)nc2)CC1	none (no result: TDP1 block)
CC(C)NC(=O)c1cc(-c2ccc3c(c2)OCO3)on1	none (no result: TDP1 block)
CC(C)[C@@H]1CC[C@@H](C)CC1=O	none (no result: CtBP-E1A inh, IL1B secr inh, Six1-Eya2 blk, TDP1 block)
CCCc1nnc(NC(=O)CCS(=O)(=O)Cc2ccccc2)s1	TDP1 cell noCPT inconclusive, DT40 TDP1 CPT inconclusive
CCN(C(=O)c1nn(C)c2c1CSc1ccccc1-2)c1cccc(C)c1	TDP1 cell noCPT 20.6µM, DT40 TDP1 CPT 11.6µM (no result: CtBP-E1A inh, IL1B secr inh, Six1-Eya2 blk)
COc1ccc(CNC(=O)c2cc(-n3cnnc3)ccc2Cl)cc1	none
Cc1ccc(C)c(NC(=O)c2sc(Cl)nc2C)c1	IL1B secr inh -58
O=C1NC[C@@H](CCCCN2C[C@H](Cc3ccccc3)N(CCc3ccccc3)C(=O)C2=O)N(Cc2ccccc2)C1=O	none (no result: TDP1 block)
Cc1cccc(CC(=O)Nc2ccon2)c1	none (no result: TDP1 block)
O=C(CN1CCN(CCN2C(=O)c3cccc4cccc(c34)C2=O)CC1)c1ccc(Cl)cc1	none (no result: TDP1 cell noCPT, CtBP-E1A inh, IL1B secr inh, DT40 TDP1 CPT, Six1-Eya2 blk)
O=C(c1cccc(Br)c1)N1CCCc2ccccc21	TDP1 cell noCPT inconclusive, DT40 TDP1 CPT inconclusive (no result: TDP1 block)
COc1ccc(C(=O)OCC(=O)N2CCOCC2)cc1S(=O)(=O)N1CCOCC1	none (no result: CtBP-E1A inh)
O=C(CCl)c1ccc2c(c1)CCCC2	TDP1 cell noCPT 0.79µM, DT40 TDP1 CPT 0.89µM (no result: CtBP-E1A inh, IL1B secr inh, Six1-Eya2 blk, TDP1 block)
CC1(C(=O)NS(=O)(=O)Cc2ccccc2)CCN1C(=O)c1ccc(C2CCCCC2)cc1 (stereo not given)	none (no result: TDP1 block)
Cc1ccc(C)c(SCC(=O)Nc2nnc(-c3ccccc3)o2)c1	TDP1 cell noCPT inconclusive, DT40 TDP1 CPT inconclusive
Cc1ccc(S(=O)(=O)CCc2nnc(NC(=O)c3ccccn3)s2)cc1	TDP1 cell noCPT 21µM, CtBP-E1A inh -92, DT40 TDP1 CPT inconclusive, Six1-Eya2 blk -90
Cn1nnnc1SCC(=O)N1c2ccccc2Sc2ccc(Cl)cc21	TDP1 cell noCPT 21µM, DT40 TDP1 CPT inconclusive
O=C(NC(=O)c1cccc(F)c1)Nc1ccc(-c2cc(C(F)(F)F)nn2-c2ccccc2)cc1	none (no result: CtBP-E1A inh, IL1B secr inh, Six1-Eya2 blk)
COc1ccc(-c2nnc(NC(=O)c3ccc(S(=O)(=O)N(C)CC4CCCO4)cc3)o2)c(OC)c1 (stereo not given)	TDP1 cell noCPT inconclusive, DT40 TDP1 CPT inconclusive, Six1-Eya2 blk inconclusive
O=C(Cc1ccccc1)Nc1ccc(NC(=O)c2cccs2)cc1Cl	DT40 TDP1 CPT inconclusive
O=C(NCc1ccco1)c1ccc2c(=O)n(Cc3ccco3)c(SCC(=O)N3CCCC3)nc2c1	TDP1 cell noCPT inconclusive, DT40 TDP1 CPT 25.9µM, TDP1 block 35.5µM
CC(=O)c1sc(NC(=O)c2cc(-c3ccccc3)nn2-c2ccccc2)nc1C	TDP1 cell noCPT 6.51µM, IL1B secr inh -61.3, DT40 TDP1 CPT 8.2µM
O=C(CSc1nncs1)Nc1cc(-c2ccccc2)nn1-c1ccccc1	TDP1 cell noCPT inconclusive

High-throughput results deposited in PubChem by National Center for Advancing Translational Sciences (NCATS).
